PubChem BioAssay (NCI)
About 79,000 compounds went through this panel and 15% of them were active in at least one assay; those are over-represented in the sample as a whole. Unmarked numbers belong to inactive results. Calls of active or inactive are those of the source. Cut-off read from the data, not from the text of the source: active = growth inhibition above about 70%; inactive = the rest.

What was measured:
[1] = NCI Yeast Anticancer Drug Screen. Data for the rad50 strain (AID 155);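 note: 0% = growth of vehicle-only cultures of the same strain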; conditions: S. cerevisiae rad50 strain growth inhibition, active compounds read high
Method in brief: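 Yeast carrying a defined DNA repair defect were exposed to test compounds, and growth was compared with vehicle-treated controls to give percent inhibition.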

[2] = NCI Yeast Anticancer Drug Screen. Data for the mec2-1 strain (AID 157); conditions: S. cerevisiae mec2-1 strain, active compounds read high
Method in brief: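 Vehicle-treated cultures served as reference for growth inhibition of compound-exposed mec2-1 yeast.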

[3] = NCI Yeast Anticancer Drug Screen. Data for the sgs1 mgt1 strain (AID 161);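 note: 0% = growth of cultures given vehicle only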; conditions: S. cerevisiae sgs1 mgt1 strain, active compounds read high
Method in brief: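 Read-out: growth inhibition vs vehicle controls. Cells: mutant yeast strain deficient in DNA damage repair.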

[4] = NCI Yeast Anticancer Drug Screen. Data for the cln2 rad14 strain (AID 165);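 note: 0% = growth equal to vehicle treated cultures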; conditions: S. cerevisiae cln2 rad14 strain, active compounds read high
Method in brief: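 Each compound was tested on cln2 rad14 yeast. Inhibition of growth was calculated against vehicle-exposed controls.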

[5] = NCI Yeast Anticancer Drug Screen. Data for the bub3 strain (AID 167); conditions: S. cerevisiae bub3 mutant strain, active compounds read high
Method in brief: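 Compounds were applied to a genetically altered yeast strain carrying a cell-cycle control defect. Growth inhibition was scored against vehicle-treated controls.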

[6] = NCI Yeast Anticancer Drug Screen. Data for the mlh1 rad18 strain (AID 175); conditions: S. cerevisiae mlh1 rad18 strain growth inhibition, active compounds read high
Method in brief: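 Vehicle-treated cultures served as the reference for growth inhibition in a yeast strain carrying DNA damage repair alterations exposed to each compound.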

[7] = at 5.0 µM (retest, dose inferred, filed as 0.5)
[8] = at 50.0 µM (retest, dose inferred, filed as 5.0)

CCOC(=O)OC(=S)N(C1CCCCC1)C1CCCCC1
growth inhibition [1, 7]: 4%
growth inhibition [1, 8]: 58%
growth inhibition ([1]; at 50.0 µM): 50.5%
growth inhibition [2, 7]: 0%
growth inhibition [2, 8]: 90% (active)
growth inhibition ([2]; at 50.0 µM): 16.6%
growth inhibition [3, 7]: 5%
growth inhibition [3, 8]: 76% (active)
growth inhibition ([3]; at 50.0 µM): 50.8%
growth inhibition [4, 7]: 5%
growth inhibition [4, 8]: 58%
growth inhibition ([4]; at 50.0 µM): 41.4%
growth inhibition [5, 7]: -1%
growth inhibition [5, 8]: 77% (active)
growth inhibition ([5]; at 50.0 µM): 61.9%
growth inhibition [6, 7]: 1%
growth inhibition [6, 8]: 85% (active)
growth inhibition ([6]; at 50.0 µM): 60.8%

COc1cc(C(c2ccccc2)c2ccccc2)c2ccccc2c1O
growth inhibition [1, 7]: 15%
growth inhibition [1, 8]: 51%
growth inhibition ([1]; at 50.0 µM): 33.3%
growth inhibition [2, 7]: 15%
growth inhibition [2, 8]: 41%
growth inhibition ([2]; at 50.0 µM): 16.6%
growth inhibition [3, 7]: -17%
growth inhibition [3, 8]: 25%
growth inhibition ([3]; at 50.0 µM): 61.4%
growth inhibition [4, 7]: 13%
growth inhibition [4, 8]: 73% (active)
growth inhibition ([4]; at 50.0 µM): 44.9%
growth inhibition [5, 7]: 8%
growth inhibition [5, 8]: 70% (active)
growth inhibition ([5]; at 50.0 µM): 40.2%
growth inhibition [6, 7]: 24%
growth inhibition [6, 8]: 75% (active)
growth inhibition ([6]; at 50.0 µM): 74% (active)

c1ccc([B-](c2ccccc2)(c2ccccc2)c2ccccc2)cc1
growth inhibition [1, 7]: -3%
growth inhibition [1, 8]: -6%
growth inhibition ([1]; at 50.0 µM): 98.2% (active)
growth inhibition [2, 7]: -4%
growth inhibition [2, 8]: -1%
growth inhibition ([2]; at 50.0 µM): 95% (active)
growth inhibition [3, 7]: 0%
growth inhibition [3, 8]: -3%
growth inhibition ([3]; at 50.0 µM): 98.2% (active)
growth inhibition [4, 7]: 4%
growth inhibition [4, 8]: -16%
growth inhibition ([4]; at 50.0 µM): 98.4% (active)
growth inhibition [5, 7]: 5%
growth inhibition [5, 8]: 2%
growth inhibition ([5]; at 50.0 µM): 93.3% (active)
growth inhibition [6, 7]: 1%
growth inhibition [6, 8]: -2%
growth inhibition ([6]; at 50.0 µM): 98.5% (active)

CC(C)N1C(=O)c2ccccc2S1(Cl)c1ccccc1 (stereo not given)
growth inhibition [1, 7]: 2%
growth inhibition [1, 8]: 0%
growth inhibition ([1]; at 50.0 µM): 97.5% (active)
growth inhibition [2, 7]: -6%
growth inhibition [2, 8]: 6%
growth inhibition ([2]; at 50.0 µM): 96.8% (active)
growth inhibition [3, 7]: 4%
growth inhibition [3, 8]: -3%
growth inhibition ([3]; at 50.0 µM): 94.5% (active)
growth inhibition [4, 7]: -2%
growth inhibition [4, 8]: 2%
growth inhibition ([4]; at 50.0 µM): 88.2% (active)
growth inhibition [5, 7]: -7%
growth inhibition [5, 8]: -6%
growth inhibition ([5]; at 50.0 µM): 98.5% (active)
growth inhibition [6, 7]: -2%
growth inhibition [6, 8]: 4%
growth inhibition ([6]; at 50.0 µM): 98.3% (active)

CCCCCCCCCCCCNCc1ccc2c(c1)OCO2
growth inhibition [1, 7]: 98% (active)
growth inhibition [1, 8]: 96% (active)
growth inhibition ([1]; at 50.0 µM): 98.8% (active)
growth inhibition [2, 7]: 99% (active)
growth inhibition [2, 8]: 97% (active)
growth inhibition ([2]; at 50.0 µM): 99.1% (active)
growth inhibition [3, 7]: 99% (active)
growth inhibition [3, 8]: 96% (active)
growth inhibition ([3]; at 50.0 µM): 57.8%
growth inhibition [4, 7]: 99% (active)
growth inhibition [4, 8]: 96% (active)
growth inhibition ([4]; at 50.0 µM): 95.9% (active)
growth inhibition [5, 7]: 99% (active)
growth inhibition [5, 8]: 95% (active)
growth inhibition ([5]; at 50.0 µM): 98.7% (active)
growth inhibition [6, 7]: 99% (active)
growth inhibition [6, 8]: 95% (active)
growth inhibition ([6]; at 50.0 µM): 99% (active)

NC(=O)NCCCCC1NC(=S)N(c2ccccc2)C1=O (stereo not given)
growth inhibition [1, 7]: -5%
growth inhibition [1, 8]: -4%
growth inhibition ([1]; at 50.0 µM): -3.85%
growth inhibition [2, 7]: -8%
growth inhibition [2, 8]: -16%
growth inhibition ([2]; at 50.0 µM): -3.45%
growth inhibition [3, 7]: -7%
growth inhibition [3, 8]: 47%
growth inhibition ([3]; at 50.0 µM): 29.8%
growth inhibition [4, 7]: -3%
growth inhibition [4, 8]: -3%
growth inhibition ([4]; at 50.0 µM): -4.9%
growth inhibition [5, 7]: -9%
growth inhibition [5, 8]: -7%
growth inhibition ([5]; at 50.0 µM): 5.05%
growth inhibition [6, 7]: -9%
growth inhibition [6, 8]: -8%
growth inhibition ([6]; at 50.0 µM): -12.3%

CNC(=O)c1cccc2c(Nc3ccc(NS(C)(=O)=O)cc3OC)c3cccc(C)c3nc12
growth inhibition [1, 7]: 47%
growth inhibition [1, 8]: 93% (active)
growth inhibition ([1]; at 50.0 µM): 75.8% (active)
growth inhibition [2, 7]: 17%
growth inhibition [2, 8]: 95% (active)
growth inhibition ([2]; at 50.0 µM): -0.8%
growth inhibition [3, 7]: 12%
growth inhibition [3, 8]: 66%
growth inhibition ([3]; at 50.0 µM): -4.45%
growth inhibition [4, 7]: 30%
growth inhibition [4, 8]: 57%
growth inhibition ([4]; at 50.0 µM): -0.4%
growth inhibition [5, 7]: 19%
growth inhibition [5, 8]: 91% (active)
growth inhibition ([5]; at 50.0 µM): -37.2%
growth inhibition [6, 7]: 19%
growth inhibition [6, 8]: 86% (active)
growth inhibition ([6]; at 50.0 µM): -24.5%

O=C1CNC(=O)c2cc(N=Cc3cc(Br)ccc3O)ccc2N1
growth inhibition [1, 7]: 10%
growth inhibition [1, 8]: 95% (active)
growth inhibition ([1]; at 50.0 µM): 82% (active)
growth inhibition [2, 7]: 8%
growth inhibition [2, 8]: 98% (active)
growth inhibition ([2]; at 50.0 µM): 62%
growth inhibition [3, 7]: 13%
growth inhibition [3, 8]: 96% (active)
growth inhibition ([3]; at 50.0 µM): 93.5% (active)
growth inhibition [4, 7]: 2%
growth inhibition [4, 8]: 30%
growth inhibition ([4]; at 50.0 µM): 22.6%
growth inhibition [5, 7]: -1%
growth inhibition [5, 8]: 95% (active)
growth inhibition ([5]; at 50.0 µM): 43.4%
growth inhibition [6, 7]: 12%
growth inhibition [6, 8]: 97% (active)
growth inhibition ([6]; at 50.0 µM): 71.9% (active)

O=C1OC2(c3ccccc31)c1cc(I)c(O)c(I)c1Oc1c2cc(I)c(O)c1I
growth inhibition [1, 7]: 32%
growth inhibition [1, 8]: 99% (active)
growth inhibition ([1]; at 50.0 µM): 98.5% (active)
growth inhibition [2, 7]: 61%
growth inhibition [2, 8]: 99% (active)
growth inhibition ([2]; at 50.0 µM): 99.3% (active)
growth inhibition [3, 7]: 21%
growth inhibition [3, 8]: 56%
growth inhibition ([3]; at 50.0 µM): 99.6% (active)
growth inhibition [4, 7]: 15%
growth inhibition [4, 8]: 98% (active)
growth inhibition ([4]; at 50.0 µM): 98.8% (active)
growth inhibition [5, 7]: 15%
growth inhibition [5, 8]: 99% (active)
growth inhibition ([5]; at 50.0 µM): 99.2% (active)
growth inhibition [6, 7]: 62%
growth inhibition [6, 8]: 99% (active)
growth inhibition ([6]; at 50.0 µM): 98.7% (active)

COc1cc2c(cc1OC)C(=O)C(C)(c1ccccc1)NC2 (stereo not given)
growth inhibition [1, 7]: 20%
growth inhibition [1, 8]: 2%
growth inhibition ([1]; at 50.0 µM): 91.9% (active)
growth inhibition [2, 7]: 9%
growth inhibition [2, 8]: 42%
growth inhibition ([2]; at 50.0 µM): 98.8% (active)
growth inhibition [3, 7]: 3%
growth inhibition [3, 8]: -1%
growth inhibition ([3]; at 50.0 µM): 92.4% (active)
growth inhibition [4, 7]: 10%
growth inhibition [4, 8]: 56%
growth inhibition ([4]; at 50.0 µM): 99.5% (active)
growth inhibition [5, 7]: 2%
growth inhibition [5, 8]: 31%
growth inhibition ([5]; at 50.0 µM): 97.3% (active)
growth inhibition [6, 7]: 4%
growth inhibition [6, 8]: -3%
growth inhibition ([6]; at 50.0 µM): 97.8% (active)
